Consider 18 compounds from PubChem BioAssay AID743245 (National Center for Advancing Translational Sciences (NCATS), 2014).

Each structure is given as a SMILES string. The list shows a part of the results. Records with an inconclusive call do not appear. Calls of active or inactive are those of the source. Calls come from the whole dose curve; as a rule, active = well fitted inhibition curve with a large enough effect; inconclusive = small, poorly fitted or top-dose-only effect; inactive = flat fitted curve, though single readings scatter.

Chain of ATP-dependent Clp protease proteolytic subunit (Bacillus subtilis (strain 168)) (P80244 whole entry, looked up): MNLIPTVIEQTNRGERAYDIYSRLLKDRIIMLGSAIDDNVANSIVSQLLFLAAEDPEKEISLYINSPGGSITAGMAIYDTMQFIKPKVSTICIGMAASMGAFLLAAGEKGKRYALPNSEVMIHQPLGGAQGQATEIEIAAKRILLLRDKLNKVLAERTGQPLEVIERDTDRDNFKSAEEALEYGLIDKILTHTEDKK

The experiment deals with ATP-dependent Clp protease proteolytic subunit (Bacillus subtilis (strain 168)) (UniProt P80244). The experiment is described as follows: qHTS Assay for Activators of ClpP: Hit Validation of Inhibitors. Note: nearly all actives have a fitted effect of over 70% in size. The note with it: purified B. subtilis ClpP, FRET-FV substrate cleavage, 20 min; series mostly up to 57.5 µM. The source says:
The Clp protease proteolytic subunit (ClpP) is the core unit of the Clp complex belonging to the peptidase family S14 that hydrolyzes protein into small peptides in the presence of ATP and magnesium. It is ubiquitously expressed and is the major protease in bacteria. […] Unlike common antibiotics that simply interfere with the essential enzyme activity, ADEP binding activates the ClpP core in the absence of the regulatory Clp-ATPases leading to uncontrolled proteolysis and eventually cell death. Activators binding to the docking site on ClpP can also block formation of the ClpXP and ClpA/C-P holoenzyme complexes interfering with the normal biological functions of ClpP and thus have the potential to become new anti-microbials. To identify activators of ClpP, a FRET based quenching reversal assay was developed using a purified B. subtilis ClpP and a decapeptide substrate (FRET-FV). The FRET-FV is tagged with a fluorescent molecule amino benzoic acid (donor) at the N-terminus and a nitrotyrosine quencher (acceptor) at the C-terminus. FRET-FV cleaves upon activation of ClpP with ADEP treatement and reverses the quenching effect of the nitrotyrosine causing an increase in fluorescence emission signal at 430nm. This assay was used to screen the Molecular Libraries Small Molecule Repository (MLSMR). NIH Molecular Libraries Probe Production Centers Network [MLPCN] NIH Chemical Genomics Center [NCGC] MLPCN Grant: MH095569 Assay Submitter (PI): Michael Maurizi, National Cancer Institute
Two and a half microL/well of purified enzyme solution (final concentrations 10 microg/mL B. subtilis ClpP in 100 mM Tris/HCl pH8, 100 mM KCl, 0.05% low protease BSA, 2.5% glycerol, 0.01% Tween-20 buffer) was dispensed into 1536-well assay plates (Greiner, black solid, medium-binding plates) with Aurora Discovery BioRAPTR Flying Reagent Dispenser (FRD, Beckton-Dickenson). Compound solution (23 nL) was transferred to the assay plate using Kalypsys pin tool equipped with a 1536-pin tool. One and a half microL/well substrate solution (final concentrations 3 microM FRET-FV substrate in 100 mM Tris/HCl pH8, 100 mM KCl, 0.05% low protease BSA, 2.5% glycerol, 0.01% Tween-20 buffer) was then added for a total of 4 microL final reaction volume. FRET signals at time 0 and after 20 min room temperature incubation were obtained using the PerkinElmer Envision plate reader with 320nm excitation and 430nm emission filters. Delta FRET value (Time 20 - Time 0) was calculated and normalized to the delta FRET value of positive control ADEP (5.8 microM final concentration) and negative control DMSO and no enzyme wells.
In general terms: Quantitative high-throughput screening tests each substance at several concentrations.
As to `COc1ccc(CNC(=O)COC(=O)CCS(=O)(=O)c2ccc(C)cc2)cc1OC`, the Potency entry was “inactive”.
Turning to `Cc1nc2sc(C)c(C)n2c(=O)c1S(=O)(=O)NCCc1ccc(Cl)cc1`, the Potency is 24.3 µM (active).
The result for `Cc1cccc(-c2oc3ccc(-c4ccc5c(c4)OCO5)cc3c2C#Cc2cncn2C)c1` reads 24.3 µM (active); that for `Cc1cccc(NC(=O)c2nnn(CC(=O)Nc3ccc(C(C)C)cc3)c2N)c1C`, “inactive”; that for `COc1ccccc1NC(=O)c1oc2ccccc2c1NC(=O)COc1ccccc1OC`, 21.7 µM (active).
The result for `CCN(CCCNC(=O)c1cc2c(=O)n(CC)c3ccccc3c2s1)Cc1ccccc1` reads “inactive”.
The result for `Fc1cc(F)c2nc(Nc3nc4c(F)cccc4s3)sc2c1` reads 4.85 µM (active); that for `O=C(Nc1ccc2oc(-c3ccc4ccccc4c3)nc2c1)c1cccs1`, 10.9 µM (active).
Turning to `COc1ccc(CCNC(=O)c2ccc3c(c2)sc2nc(-c4ccc(C)cc4)cn23)cc1OC`, the Potency is 27.3 µM (active).
`CCOc1ccc(-c2cc(C)n3nc(C(=O)Nc4ccc(C)c(C)c4)cc3n2)cc1`: the Potency result was “inactive”.
The result for `CCCCn1c(=O)c2oc3ccccc3c2n(CC(=O)Nc2ccccc2OC)c1=O` reads “inactive”; that for `COc1cc2[nH]c(=O)n(Cc3ccc(C(=O)NCc4ccc(C)cc4)cc3)c(=O)c2cc1OC`, “inactive”; that for `CC(C)n1c(-c2cccs2)nc2ccccc21`, 21.7 µM (active).
The result for `CN(C(=O)c1cc2c(=O)n3ccccc3nc2s1)C1CCCCC1` reads 13.7 µM (active); that for `CCOC(=O)N1CCN(C(=O)c2ccc3nc4cc(Cl)ccc4c(=O)n3c2)CC1`, 27.3 µM (active); that for `COc1ccccc1CNC(=O)c1ccccc1NC(=O)c1nsc2ccccc12`, 24.3 µM (active).
The result for `CCOc1ccc(-c2nnc(-c3ccco3)o2)cc1` reads 21.7 µM (active).
Consider `CCCCN(C)c1ccc([N+](=O)[O-])cc1`, for which the Potency result was “inactive”.
